Bioassay records deposited in PubChem by several laboratories.
FBA Mtb inh: inhibitors of M. tuberculosis fructose-bisphosphate aldolase. P9WQA3. purified M. tuberculosis FBA, fluorescence read-out. inhibition, % at 1 µM. 360,000 tested, 2.3% active. AID 588726; in the data active means inhibition above about 27%
Target sequence (P9WQA3 whole entry, looked up): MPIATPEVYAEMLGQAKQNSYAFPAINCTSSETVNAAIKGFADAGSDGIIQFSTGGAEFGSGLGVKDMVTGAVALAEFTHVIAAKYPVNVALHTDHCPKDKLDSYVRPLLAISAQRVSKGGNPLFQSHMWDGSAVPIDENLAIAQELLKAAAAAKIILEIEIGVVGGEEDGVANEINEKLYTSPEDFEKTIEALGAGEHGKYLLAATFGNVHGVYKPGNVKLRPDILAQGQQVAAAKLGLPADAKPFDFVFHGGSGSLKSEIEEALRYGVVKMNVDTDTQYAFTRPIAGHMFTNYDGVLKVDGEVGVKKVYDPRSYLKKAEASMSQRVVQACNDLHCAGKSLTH
GDH-TPI inh: inhibits GDH-TPI coupling enzymes, artifact for Mtb FBA screen; 360,000 tested, 1.2% active; inhibition, % at 4.8 µM; GDH-TPI coupled enzyme counterscreen, NADH absorbance
BH1578 lux ind: quorum light induction in luxS cqsA deficient V. cholerae | V. cholerae BH1578 lux reporter, luminescence, 6 h | activation, % at 18.7 µM | 350,000 tested, 0.16% active | AID 588436; in the data active means activation mostly above about 9.7%, no sharp cut-off
CCHFV vOTU inh: blocks the CCHF virus ovarian tumor domain protease; CCHFV vOTU protease, Pep-AMC fluorescence; inhibition, % at 11.5 µM; 370,000 tested, 0.55% active; AID 651958
Large screens that a line does not name were inactive. Rows were chosen to be rich in hits. Some 3.9% of all compounds tested hit in one or more screens of this group. Unless noted, no stated cut-off is given here; in the data, active means inhibition above about 30%; inactive means the rest.

COC(=O)[C@]1(Cc2ccccc2)N[C@H](c2ccc(-c3cc(C(C)=O)cs3)cc2)[C@@H]2C(=O)N(C)C(=O)[C@@H]21	GDH-TPI inh 34
COCCn1c(=NC(=O)c2cc3ccccc3oc2=O)sc2cc(S(N)(=O)=O)ccc21	GDH-TPI inh 49.3
COc1cc(OC)c(-c2nc3ccccc3s2)cc1OC	FBA Mtb inh active
COc1ccc(NS(=O)(=O)c2cn(C)cn2)cc1Cl	none
COc1ccc(C2CC(c3cccs3)=NN2S(C)(=O)=O)cc1 (stereo not drawn)	none
CC[C@@H](CO)NC(=O)[C@@H]1C=C2c3cccc4[nH]cc(c34)C[C@H]2N(C)C1	FBA Mtb inh 128.4
N=c1c(S(=O)(=O)c2ccc(Br)cc2)cc2c(=O)n3ccccc3nc2n1Cc1ccccc1	none
Cc1ccccc1S(=O)(=O)c1c(C)cc(-c2ccccc2)[nH]c1=O	FBA Mtb inh 76.3
CC(=O)Oc1ccc2cc(-c3cccnc3)c(=O)oc2c1	FBA Mtb inh active
COc1ccc(-c2nc(C#N)c(NCc3ccc(C)cc3)o2)cc1OC	FBA Mtb inh 143.9
O=C(N/N=C/c1ccc(OC(=O)c2ccccc2)cc1)c1cccnc1	FBA Mtb inh active
O=[N+]([O-])c1cccc2ccc(/C=C/c3ccc(Cl)cc3)nc12	none
O=C1C(Oc2ccccc2)C(c2ccc3c(c2)OCO3)N1CCc1ccc(F)cc1 (stereo not drawn)	GDH-TPI inh 33.3
Cc1ccc(C(=O)COC(=O)c2cccc(NC(=O)c3ccc([N+](=O)[O-])cc3[N+](=O)[O-])c2)cc1	none
CC(C)c1ccc(NC(=O)CN2CCN(c3ccccn3)CC2)cc1	none
O=C(N/C(=C/c1ccc(Br)cc1)c1nc2ccccc2[nH]1)c1ccco1	GDH-TPI inh 32
CC(C)CC(=O)/C(=C\c1ccc(Cl)cc1Cl)n1cncn1	none (no result: CCHFV vOTU inh)
COC(=O)N/N=C(\C)c1ccc(OC(F)F)cc1OC(F)F	none
N#Cc1nc(-c2ccc(OCc3ccccc3)cc2)oc1NCCCn1ccnc1	none
COc1cc(/C=C(\C#N)C(=O)NCc2ccccc2)ccc1OCc1ccc(C(=O)O)cc1	GDH-TPI inh 59
Cn1c2ccccc2c2ncn(Cc3ccco3)c(=O)c21	none
COc1ccc(/C=N/NC(=O)c2cc3c(OC)ccc(OC)c3[nH]2)cc1O	GDH-TPI inh 43.4
COc1cc(/C=C/c2nc3ccccc3c(=O)[nH]2)cc(Cl)c1O	none
Cn1cnnc1-c1cccc(NS(=O)(=O)c2ccc(N3CCCC3=O)cc2)c1	none
Nc1ccc(-c2cn3cccnc3n2)cc1	GDH-TPI inh 37.8
COc1ccc(/C(C)=N/N=C2/NC(=O)CC(C(=O)O)S2)cc1F (stereo not drawn)	GDH-TPI inh 52
CCOC(=O)C(=CNc1ccccc1N1CCOCC1)C(=O)OCC	GDH-TPI inh 50.3
O=C(c1cnc2sccn2c1=O)N1CCCc2ccccc21	GDH-TPI inh 32
CCOc1cc(/C=N\NC(=O)c2ccc(C)nc2)cc([N+](=O)[O-])c1O	GDH-TPI inh 49
CCC(C(=O)Nc1ccccc1N1CCCC1)c1ccccc1 (stereo not drawn)	none
COc1ccc(/C=C/C(=O)NC(=S)Nc2ccc(C(=O)O)cc2)cc1	GDH-TPI inh 50
O=C(N/N=C/c1ccc[nH]1)c1c[nH]c2ccccc12	GDH-TPI inh 32
CC(OC(=O)CSc1ccc([N+](=O)[O-])cc1)C(=O)NC1CC1 (stereo not drawn)	none
O=C1CN(C(=O)N[C@@H](Cc2ccccc2)C(=O)N[C@@H](C(=O)O)c2ccccc2)c2ccccc2N1	none
CCN(CC(F)(F)C(F)F)S(=O)(=O)c1ccc(NC(=O)OC)cc1	none
O=C(NC1CCCCC1)C(=O)c1c(-c2ccccc2)[nH]c2ccccc12	BH1578 lux ind active
COc1cc(/C=C/C(=O)N(C)CC(=O)Nc2ccccc2Br)cc2c1OCCO2	none
Cc1ccc(NC(=O)/C=C/c2ccco2)nc1	GDH-TPI inh 32
Cn1cc(C(=O)C(=O)NC2CCCCC2)c2ccccc21	BH1578 lux ind 80.1
Cc1ccc(CNc2nc(Cl)c(C#N)s2)cc1	none
CN(C)CCNc1oc(/C=C/c2ccccc2)nc1C#N	FBA Mtb inh 135
Nc1nc(Nc2ccc(Cl)cc2)nc(NCCO)c1[N+](=O)[O-]	none
Cc1c(C=NNc2ccccc2)[nH]c(=O)[nH]c1=O	GDH-TPI inh 32
CCCCCCn1c(=O)n2n(c1=O)C[C@]1(OC(=O)NC3CCCC3)CN(S(=O)(=O)c3ccc(C)cc3)C[C@]1(O)C2	none
O=C(c1ccncc1)c1ccc(N2CCN(C3CC(=O)N(Cc4ccccc4)C3=O)CC2)cc1 (stereo not drawn)	none
O=c1cc(C(F)(F)F)[nH]c2c(C(F)(F)F)cccc12	FBA Mtb inh active (no result: CCHFV vOTU inh)
COc1ccc(C(=O)c2oc3ccccc3c2NC(C)=O)cc1	GDH-TPI inh 32.9
CC(=O)Nc1nc2cc3c(cc2s1)OCO3	none
O=c1[nH]c(/C=C\c2cccc(Cl)c2)nc(O)c1[N+](=O)[O-]	GDH-TPI inh 51
Cc1cccc2ccccc12	none (no result: FBA Mtb inh, GDH-TPI inh, BH1578 lux ind)
CCN(c1ccc(C)cc1C)S(=O)(=O)c1nnc(NC(=O)c2ccco2)s1	none
COc1cc(OC)cc(-c2c(-c3ccc(C(C)=O)cc3)c3cc(-c4cccc5[nH]ccc45)ccc3n2C)c1	GDH-TPI inh 36.2
COc1cc(/C=N/NC(=O)COc2ccccc2[N+](=O)[O-])ccc1OC(=O)c1ccco1	none
CCOc1cc(/C=N/NC(=O)c2nn(C)cc2Br)ccc1OCc1ccccc1Cl	none
O=c1ccc(-c2ccc(S(=O)(=O)N3CCN(c4ccccc4)CC3)o2)n[nH]1	none
COc1ccccc1CC(=O)Nc1cc(S(=O)(=O)N2CCOCC2)ccc1N1CCOCC1	none
CC(=O)Nc1cc(F)c2c(c1F)Cc1cc(F)ccc1-2	none
CC(=O)N1CCN(c2ccc(N=Cc3c(O)n(Cc4ccccc4)c(=O)[nH]c3=O)cc2)CC1	GDH-TPI inh 32.7
Cn1c(=O)c2[nH]c(N=NN3CCCCC3)nc2n(C)c1=O	GDH-TPI inh 54
Cc1ccc(C(=O)N/N=C\c2cccn2C)cn1	GDH-TPI inh 53.7
Cc1ccc(CNC(=O)C2CCN(S(=O)(=O)c3c(C)noc3/C=C/c3ccco3)CC2)cc1	GDH-TPI inh 37
Cc1cc(C)c2cc(C#N)c(NCCNC(=O)c3ccncc3)nc2c1	none (no result: FBA Mtb inh, GDH-TPI inh, BH1578 lux ind)
CCC(=O)N1N=C(c2ccc(C)o2)CC1c1ccc(Br)cc1 (stereo not drawn)	none
COC(=O)C(NC(=O)c1ccccc1)=C1C=C(C)OC(C)=C1	GDH-TPI inh 30.8
COc1ccc(CCn2c(=N)c(C(=O)NC3CCCCC3)cc3c(=O)n4ccccc4nc32)cc1	none
O=C(Cc1ccc([N+](=O)[O-])cc1)Nc1ccc(Br)cn1	none
O=C(Oc1cc2oc(=O)c3c(c2cc1Cl)CCCC3)c1cccs1	FBA Mtb inh 172.9
O=C(N/N=C/C(Br)=C/c1ccccc1)c1ccccc1F	GDH-TPI inh 31.9
Cc1c(CC(=O)N2CCC(O)CC2)c(=O)oc2cc3c(cc12)CCC1(CCCCC1)O3	FBA Mtb inh 181
CC1(C)CC(=O)C=C(c2ccc(-c3ccccc3)cc2)C1	none
